ssDAF-12 act = activators of S. stercoralis DAF-12 nuclear receptor; hit rate 1% among 370,000; HEK293 ssDAF-12/GRIP1 lit1-tk-luc reporter, luminescence; % of 3 µM dafachronic acid response; activation, % at 6.8 µM;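 active = activation above the mean over all tested compounds plus 3 SD, cut at about 0.9% in these data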;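 also: 0% = DMSO-only wells and 100% = 3 µM delta7-dafachronic acid wells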
NR1D1 modulator = modulators of human Rev-erb alpha DNA binding. Rev-erbα–FITC-DNA binding, fluorescence polarization, 90 min. activity, % at 10 µM. hit rate 0.79% among 370,000;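 active = activity above about 14%, limit read from the data; passing the limit was not always enough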;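 also: 0% = DMSO wells with 35 nM protein and 100% = DMSO wells with 750 nM protein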
Target sequence (P20393 whole entry, looked up): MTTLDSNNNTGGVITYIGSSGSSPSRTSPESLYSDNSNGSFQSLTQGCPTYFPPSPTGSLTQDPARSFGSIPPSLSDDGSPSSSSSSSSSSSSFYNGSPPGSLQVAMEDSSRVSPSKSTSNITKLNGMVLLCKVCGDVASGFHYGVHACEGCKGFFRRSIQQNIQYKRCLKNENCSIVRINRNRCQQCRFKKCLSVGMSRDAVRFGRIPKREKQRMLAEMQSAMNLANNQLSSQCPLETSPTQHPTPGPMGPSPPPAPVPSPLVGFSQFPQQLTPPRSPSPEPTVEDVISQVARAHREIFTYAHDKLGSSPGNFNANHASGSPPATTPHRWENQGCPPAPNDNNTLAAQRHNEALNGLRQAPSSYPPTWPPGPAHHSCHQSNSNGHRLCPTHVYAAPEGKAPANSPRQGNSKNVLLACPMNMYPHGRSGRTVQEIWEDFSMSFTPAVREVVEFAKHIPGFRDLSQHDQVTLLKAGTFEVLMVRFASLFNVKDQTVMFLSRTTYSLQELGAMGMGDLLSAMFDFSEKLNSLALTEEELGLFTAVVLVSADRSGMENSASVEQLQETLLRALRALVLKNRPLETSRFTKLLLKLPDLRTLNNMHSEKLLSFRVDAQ
hcDAF12 agonist = activates DAF-12 receptor from parasite H. contortus; hit rate 1.4% among 370,000; AID 652067; activation, % at 6.8 µM; HEK293 hcDAF-12 lit1-tk-luc reporter, luminescence; 0% DMSO, 100% Δ7-dafachronic acid;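 active = activation above the mean of all tested compounds plus 3 SD, cut at about 5.5% in these data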;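 also: 100% = response to 3 µM Δ7-dafachronic acid high control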
hgDAF12 agonist = activates the H. glycines DAF-12 receptor ligand-binding domain. HEK293 GAL4-hgDAF12 UAS-luciferase reporter, agonist luminescence; normalized to butyrate control. activation, % at 6.8 µM. hit rate 1.8% among 370,000;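 active = activation above a cutoff set at the mean of all screened compounds plus 3 SD, cut at about 10% in these data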;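 also: 0% = DMSO wells and 100% = sodium butyrate wells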
DAX1 inh-1 = inhibits human nuclear receptor DAX1. P51843. HEK293 Gal4-DAX1 luciferase reporter, luminescence. inhibition, % at 6.75 µM. hit rate 0.99% among 340,000;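 active = inhibition above the mean over all tested compounds plus 3 SD, cut at about 4.2% in these data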;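 also: 0% = DAX1-transfected cells with DMSO and 100% = empty-vector control cells with DMSO; inhibition shows as a rise in luminescence from relieved DAX1 repression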
DAX1 inh-2 = DAX1 (NR0B1) inhibition, primary screen; hit rate 1.1% among 370,000; inhibition, % at 6.8 µM; AID 652010; HEK293T StAR-luciferase reporter, SF-1/DAX-1 repression relief;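 active = inhibition above the mean over all tested compounds plus 3 SD, cut at about 3.6% in these data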;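 also: 0% = DAX-1 cells with DMSO and 100% = cells lacking DAX-1 with DMSO; higher inhibition means more luminescence from relief of DAX-1 repression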
* marks the source's active call; other numbers are inactive results. The list is not random: actives were taken first. Their share in the collection is about 4.8%.

`O=C(COC(=O)c1ccncc1)c1ccc(Br)cc1` gave ssDAF-12 act -1, NR1D1 modulator 4, hcDAF12 agonist 1, hgDAF12 agonist -2, DAX1 inh-1 4.6* and DAX1 inh-2 1.
Screening C(=C\c1ccccc1)/C=N/N1CCN(c2ccccn2)CC1 returned ssDAF-12 act 0, NR1D1 modulator 12, hcDAF12 agonist 3, hgDAF12 agonist 11*, DAX1 inh-1 1 and DAX1 inh-2 1.
Screening O=C(NCCN1CCC(Cc2ccccc2)CC1)C1CCCN(S(=O)(=O)c2ccc([N+](=O)[O-])cc2)C1 (stereo unspecified) returned ssDAF-12 act -2, NR1D1 modulator -4, hcDAF12 agonist -3, hgDAF12 agonist -4 and DAX1 inh-2 -3.
`CC(=O)Oc1ccc(-c2csc(Nc3cccc(C)n3)n2)cc1` gave ssDAF-12 act 2.4*, NR1D1 modulator 1, hcDAF12 agonist 4, hgDAF12 agonist 9, DAX1 inh-1 5.5* and DAX1 inh-2 2.
For Cc1cc(-c2n[nH]c(=S)o2)c(C)n1-c1ccccc1 the results were ssDAF-12 act 0, NR1D1 modulator -3, hcDAF12 agonist 5, hgDAF12 agonist 7 and DAX1 inh-2 4.0*.
`CCOC(=O)C1=C(C(=O)OCC)C2N(Cc3ccccc3)c3ccccc3[C@@]23C[C@@H](C(=O)OC)N(S(=O)(=O)c2ccc(C(F)(F)F)cc2)C3=N1` (stereo partly specified) gave ssDAF-12 act -1, NR1D1 modulator -2, hcDAF12 agonist 2, hgDAF12 agonist 1 and DAX1 inh-2 0.
For O=C(Nc1ccc(C(=O)N2CCCCC2)cc1)[C@H]1O[C@@H](n2ccc(=O)[nH]c2=O)[C@H](O)[C@@H]1O the results were ssDAF-12 act -1, NR1D1 modulator 8, hcDAF12 agonist 1, hgDAF12 agonist 1 and DAX1 inh-2 3.7*.
Screening O=C(O)c1nn2c(C(F)(F)F)cc(-c3cccs3)nc2c1Cl returned ssDAF-12 act -1, NR1D1 modulator 3, hcDAF12 agonist 4, hgDAF12 agonist 4, DAX1 inh-1 1 and DAX1 inh-2 0.
Screening O=c1[nH]c(N/N=C/c2ccc(O)cc2)nc2ccccc12 returned ssDAF-12 act 1, NR1D1 modulator 8, hcDAF12 agonist 1, hgDAF12 agonist 9, DAX1 inh-1 2 and DAX1 inh-2 2.
`CCOc1cc(C(=O)Nc2cccnc2)cc(OCC)c1OCC` gave ssDAF-12 act 1.2*, NR1D1 modulator -2, hcDAF12 agonist 4, hgDAF12 agonist 1, DAX1 inh-1 1 and DAX1 inh-2 -1.
O=c1[nH]c2cccnc2c2ccsc12 was read as ssDAF-12 act 0, NR1D1 modulator -5, hcDAF12 agonist 0, hgDAF12 agonist -2, DAX1 inh-1 5.9* and DAX1 inh-2 0.
For CC(C(=O)Nc1nccs1)N1C(=O)C2CC=CCC2C1=O (stereo unspecified) the results were ssDAF-12 act -1, NR1D1 modulator -3, hcDAF12 agonist -1, hgDAF12 agonist 2, DAX1 inh-1 -1 and DAX1 inh-2 0.
`CN(C)c1ccc(C(=S)NC2CCCCC2)cc1` gave ssDAF-12 act 0, NR1D1 modulator -5, hcDAF12 agonist 4, hgDAF12 agonist 13*, DAX1 inh-1 5.1* and DAX1 inh-2 4.3*.
Screening N[C@@H]1[C@@H](O)[C@H](O)[C@@H](CO)O[C@H]1O returned NR1D1 modulator 4.
`CCC(CC)CN1CCC(CN2C(=S)NC[C@@H]2CC(C)C)CC1` gave ssDAF-12 act -1, NR1D1 modulator -5, hcDAF12 agonist 0, hgDAF12 agonist 1, DAX1 inh-1 1 and DAX1 inh-2 3.7*.
Screening Cc1cc(NC(=O)CSc2ccc(-c3ccccc3)nn2)no1 returned ssDAF-12 act -1, NR1D1 modulator -1, hcDAF12 agonist -2, hgDAF12 agonist 0, DAX1 inh-1 0 and DAX1 inh-2 0.
NC(=O)c1c(N)[nH]c(C(=O)c2ccccc2)c1-c1ccccc1 was read as ssDAF-12 act -1, NR1D1 modulator -1, hcDAF12 agonist 0, hgDAF12 agonist -1 and DAX1 inh-2 0.
O=C(NCc1ccccc1)N1CCN(Cc2nc3ccccc3c(=O)[nH]2)CC1 was read as ssDAF-12 act -1, NR1D1 modulator 0, hcDAF12 agonist -4, hgDAF12 agonist 1 and DAX1 inh-2 0.
`CCOC(=O)CC[C@H]1CC[C@]2(CCCN(C(=O)c3cccnc3)C2)O1` gave ssDAF-12 act 0, NR1D1 modulator -3, hcDAF12 agonist -1, hgDAF12 agonist 3 and DAX1 inh-2 0.
`O=C(Nc1ccc(-c2cn3ccccc3n2)cc1)c1cccs1` gave ssDAF-12 act 0, NR1D1 modulator -3, hcDAF12 agonist 1, hgDAF12 agonist 12*, DAX1 inh-1 1 and DAX1 inh-2 4.
`CC(C)C(=O)Nc1nnc(COc2ccc(Cl)cc2)s1` gave ssDAF-12 act -1, NR1D1 modulator 2, hcDAF12 agonist 0, hgDAF12 agonist -1, DAX1 inh-1 3 and DAX1 inh-2 0.
`CN(CCCOC(=O)c1cc2ccccc2o1)C1CN(Cc2cn(Cc3ccc([N+](=O)[O-])cc3)nn2)S(=O)(=O)C1` (stereo unspecified) gave ssDAF-12 act -1, NR1D1 modulator 3, hcDAF12 agonist 0, hgDAF12 agonist 3 and DAX1 inh-2 0.
COc1ccccc1C(=O)N1CCC(Oc2cccnc2)CC1 was read as ssDAF-12 act -1, NR1D1 modulator -5, hcDAF12 agonist -3, hgDAF12 agonist 2 and DAX1 inh-2 0.
`COc1ccccc1Nc1nc(-c2c(C)[nH]c3ccccc23)cs1` gave ssDAF-12 act 1.3*, NR1D1 modulator -5, hcDAF12 agonist 5, hgDAF12 agonist 1, DAX1 inh-1 0 and DAX1 inh-2 -1.
For O=c1oc2ccccc2n1Cc1cccc(C(F)(F)F)c1 the results were ssDAF-12 act -2, NR1D1 modulator 0, hcDAF12 agonist -1, hgDAF12 agonist -1, DAX1 inh-1 -1 and DAX1 inh-2 0.
`CC(N=Cc1c(O)c2ccccc2oc1=O)C(=O)O` (stereo unspecified) gave ssDAF-12 act -1, NR1D1 modulator -4, hcDAF12 agonist 0, hgDAF12 agonist 11*, DAX1 inh-1 0 and DAX1 inh-2 0.
Cc1onc(NC(=O)NC(=O)c2ccccc2F)c1Br was read as ssDAF-12 act -1, NR1D1 modulator 1, hcDAF12 agonist -2, hgDAF12 agonist 3, DAX1 inh-1 1 and DAX1 inh-2 4.
For CCOc1ccc(-n2c(SCC(=O)c3ccc4ccccc4c3)nnc2-c2ccc(OC)cc2)cc1 the results were ssDAF-12 act -1, NR1D1 modulator -1, hcDAF12 agonist 0, hgDAF12 agonist 0 and DAX1 inh-2 0.

Screening data as filed in PubChem.
